Values joined by “and” are separate entries in the source; they are usually repeats but may differ in a detail not shown here. Equal entries are not always repeated. About 83,000 compounds went through this panel and 20% of them were active in at least one assay; those are over-represented in the sample as a whole.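 Percent growth is the endpoint: 0 to 100 indicates growth inhibition (40 means 60% inhibition), 0 means no net growth, and negative values indicate cell death.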 Active and inactive are the calls of the source.
The compounds below were run on BT-549 breast (assay: NCI-60 one-dose screen, 48 h (100 = growth as untreated, 0 = no growth, -100 = all killed)). Conditions: 10 µM.
Description: Growth inhibition of the BT-549 human tumor cell line is measured as a screen for anti-cancer activity. Cells are grown in 96 well plates and exposed to the test compound for 48 hours. Compounds are tested at a single concentration, which is 10^-5 M for most compounds. The reported endpoint is percent growth (GI% or GIPRCNT), where numbers from 0 - 100% represent growth inhibition, and numbers from -100% - 0 represent cell death. For example, a value of 40 represents 60% growth inhibition. A value of 0 means no net growth occurred over the course of the experiment. A value of -40 indicates 40% of cells at the beginning of the experiment died by the end of the experiment. A value of -100 means all cells are dead at the end of the experiment.
NCI-60 Human Tumor Cell Lines Screen was performed using the standard one-dose NCI protocol, which is described in more detail at https://dtp.cancer.gov/discovery_development/nci-60/default.htm.
Compounds with GIPRCNT values below 10 were considered active. Activity score was based on GIPRCNT using the following formula: […]
Score is 0 for GIPRCNT values of 100 or above, 50 for GIPRCNT values of 0, and 100 for GIPRCNT values of -100.

Compound	growth
CC1(C)OB(c2ccc(Cn3cc(F)c(=O)[nH]c3=O)cc2)OC1(C)C	104% (inactive)
Cc1[nH]c(-c2nc3ccccc3[nH]2)c(C)c1C(=O)NC(C)C1CCCCC1 (stereo unspecified)	95.5% (inactive)
O=C(O)c1sccc1O	69.5% (inactive)

Same assay, conditions: 10 µM unless noted

Compound	growth
Cc1ccc(-c2noc(CC(=O)c3ccc([N+](=O)[O-])cc3)n2)cc1	103% (inactive)
CCOC(=O)Nc1nc2ccccc2[nH]1	105% (inactive) and 11.7% (inactive)
CCOC(=O)C(C(=O)OCC)C(c1ccccc1)N1CCN(c2ccccc2)CC1 (stereo unspecified)	103% (inactive) and 104% (inactive)
COC(=O)c1nc(N)nc(C(=O)OC)c1C(=O)c1ccc(OC)cc1	144% (inactive) and 77.1% (inactive)
CCOC(=O)Nc1ccc2c(c1)/C(=N\NC(N)=S)c1ccccc1-2	41.6% (inactive) and 82.6% (inactive)
Cc1nnc(NC/C=C/c2ccccc2)s1	97.6% (inactive) and 113% (inactive)
NC(=O)c1ccccc1OCC(O)CO (stereo unspecified)	109% (inactive)
Cc1ccc2nc3c(nc2c1)-c1cccc2cccc-3c12	111% (inactive)
CCOc1ccc2c(S(=O)(=O)O)cccc2c1[N+](=O)[O-]	119% (inactive) and 103% (inactive)
CCOc1ccc2cc(-c3nn(CC4CCN(C)CC4)c4ncnc(N)c34)ccc2c1	71.6% (inactive) and 45.7% (inactive)
COc1cc2c(c(OC)c1OC)-c1ccc(OC)c(=O)cc1[C@@H](NC(C)=O)CC2	4.27% (active) and -10% (active) and -7.06% (active)
CNc1ccc2nc3ccc(=[N+](C)C)cc-3sc2c1	49.1% (inactive)
COc1cc(-c2nccc3cc4c(cc23)OCO4)cc(OC)c1OC	56.8% (inactive)
O=[N+]([O-])c1ccc(Oc2ccccc2)cc1	83.9% (inactive) and 106% (inactive)
C=C1C(=O)O[C@H]2[C@H]1CC/C(COC(=O)NC1CCC(O)CC1)=C\CC[C@@]1(C)O[C@@H]21 (stereo partly specified)	83.3% (inactive) and 79.1% (inactive)
CC(O)Cn1cnc2c1c(=O)n(C)c(=O)n2C (stereo unspecified)	83.5% (inactive)
Oc1ccc(/C=C/c2ccccc2)cc1	62.6% (inactive) and 68.1% (inactive)
CC1=CCC2CC1C2(C)C (stereo unspecified)	71.6% (inactive) and 68.8% (inactive)

Compound	growth
Nc1ccccc1SC1CC(=O)N(c2cccc3ccccc23)C1=O (stereo unspecified)	102% (inactive)
Cc1nn(-c2ccccc2)nc1C(=O)Nc1ccccc1C(=O)NCC1CC1	123% (inactive) and 84.8% (inactive)
CCNC(=O)Nc1ccc(-c2nc3c(c(N4CCOC[C@@H]4C)n2)CCN(C2COC2)C3)cc1	28.9% (inactive) and -1.93% (active)
Cn1cnc([N+](=O)[O-])c1Sc1ncnc2nc[nH]c12	70.7% (inactive)
CC[N+](CC)(CC(=O)Nc1c(C)cccc1C)Cc1ccccc1	63.8% (inactive) and 106% (inactive)
CCCCCN(CCCCC)CC(O)c1cc2c(c3ccccc13)CCCC2 (stereo unspecified)	88.8% (inactive) and 59.8% (inactive)
NC(=S)NS(=O)(=O)c1ccc(N)cc1	128% (inactive)
Cn1c(=O)c2[nH]c(CCCCCCCCc3nc4ccccc4[nH]3)nc2n(C)c1=O	46.1% (inactive) and 54.1% (inactive)
COc1cc(C(=O)c2ccc3c(c2)OCO3)cc(OC)c1OC	45.5% (inactive) and 30.3% (inactive)
O=C1CCN(Cc2ccccc2)C(=S)N1	101% (inactive) and 117% (inactive)
CC(C)Oc1ccc2cc(-c3nn(CC4CCNCC4)c4ncnc(N)c34)ccc2c1	73.2% (inactive) and -5.14% (active)
COc1ccc(-c2ncnc3c2ncn3C/C=C/CCl)cc1	53.8% (inactive) and 87.2% (inactive)
N#C/C(=C1C=C/C(=N/O)C(Br)=C/1)c1ccccc1	36.2% (inactive)
CC(/C=N/N1C(=O)c2ccccc2C1=O)c1ccccc1 (stereo unspecified)	113% (inactive)
Cn1c(=O)n(-c2ccc(C(C)(C)C#N)cc2)c2c3cc(-c4cnc5ccccc5c4)ccc3ncc21	-8.12% (active) and -14.5% (active)
CNC(=O)c1ccc(C)c(-n2c(C)cc(OCc3ccc(F)cc3F)c(Br)c2=O)c1	75.7% (inactive) and 76.4% (inactive)
CCOc1ccc2nc3cc(N)ccc3c(N)c2c1	35.7% (inactive) and -3.05% (active)

Same assay, conditions: 50 µM

Compound	growth
CC1(C)OB(c2ccc(Cn3cc(F)c(=O)[nH]c3=O)cc2)OC1(C)C	40.1% (inactive)

Same assay, conditions: 100 µM

Compound	growth
Cc1[nH]c(-c2nc3ccccc3[nH]2)c(C)c1C(=O)NC(C)C1CCCCC1 (stereo unspecified)	-81.6% (active)
O=C(O)c1sccc1O	11.6% (inactive)

Reference: PubChem BioAssay (NCI)
